Most compounds without a hit are left out; they make up all but 27% or so of the library.
CYP2C19 inh: inhibitors of human CYP2C19 | inhibition, % at 5 µM | CYP2C19 Supersomes, luciferin-H EGE luminescence, 30 min | AID 778 | P33261 | actives 21% (n = 96,000);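 active = CYP2C19 inhibition above a set limit at 5 µM in the primary screen, cut at about 50% in these data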;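 note: plate controls were negative control wells for no effect and 2.5 mM tranylcypromine positive control for full effect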
Cav3 T inh: inhibitors of human Cav3.2 T-type calcium channel. AID 449739. O95180. B-score at 10 µM. actives 4% (n = 100,000). Cav3.2-expressing cells, Fluo-4 calcium fluorescence FDSS; stronger effect = lower value;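 active = single-dose well whose peak fluorescence ratio is a statistical outlier from its plate by either plate-standardised score or position-corrected B-score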
CYP2C9 activ: increases human cytochrome P450 2C9 activity; AID 1024; recombinant CYP2C9, luciferin-H conversion, luminescence; stronger effect = higher value; factor 1 = untreated enzyme, 0 = blocked; actives 1.4% (n = 96,000); activation factor at 5 µM; P11712;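 active = activation factor of 2 or more for CYP2C9 at a 5 µM dose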;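 note: 0 = sulfaphenazole-blocked wells and 1 = vehicle-only wells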
Target sequence (P11712 whole entry, looked up): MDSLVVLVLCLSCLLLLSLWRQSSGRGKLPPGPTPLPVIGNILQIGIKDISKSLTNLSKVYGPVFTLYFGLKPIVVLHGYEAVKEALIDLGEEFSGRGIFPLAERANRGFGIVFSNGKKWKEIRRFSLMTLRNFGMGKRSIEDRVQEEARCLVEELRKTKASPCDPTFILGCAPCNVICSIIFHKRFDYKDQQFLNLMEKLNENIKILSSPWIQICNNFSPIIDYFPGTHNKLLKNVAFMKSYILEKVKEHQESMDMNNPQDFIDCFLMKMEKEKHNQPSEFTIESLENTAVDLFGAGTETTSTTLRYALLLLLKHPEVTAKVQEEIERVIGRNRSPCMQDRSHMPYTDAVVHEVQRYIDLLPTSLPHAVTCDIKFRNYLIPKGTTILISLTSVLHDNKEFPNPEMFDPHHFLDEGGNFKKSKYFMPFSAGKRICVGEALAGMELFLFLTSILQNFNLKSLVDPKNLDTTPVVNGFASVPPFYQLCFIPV
CYP2C19 act: activators of human cytochrome P450 2C19; recombinant CYP2C19, luciferin-H EGE luminescence; stronger effect = higher value; 0 = fully inhibited enzyme, 1 = untreated enzyme; P33261; activation factor at 5 µM; 96,000 tested, under 10 active;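 active = activation factor of at least 2 at 5 µM in the primary screen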;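 note: 0 = wells with 2.5 mM tranylcypromine and 1 = vehicle-only wells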
CYP2C9 inh: human CYP2C9 inhibition. P11712. CYP2C9 Supersomes, luciferin-H conversion, luminescence. inhibition, % at 5 µM. actives 20% (n = 96,000). AID 777;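 active = blocking of liver enzyme CYP2C9 beyond about 50% at 5 µM, limit read from the data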
Starred values were filed as active, the others as inactive; x = not tested or not shown.

SMILES | CYP2C19 inh | Cav3 T inh | CYP2C9 activ | CYP2C19 act | CYP2C9 inh
Cc1ccc(C(C(=O)NCC2CCCO2)N(Cc2ccccc2F)C(=O)Cn2nnc(-c3cccs3)n2)cc1 (stereo not given) | 33 | -0.82 | 0.5 | 0.7 | 52*
CC(C)C(=O)Nc1cccc(C(=O)OCC(=O)c2ccc(Cl)cc2Cl)c1 | 8 | 0.25 | 2.6* | 0.9 | -163
CC(C)C[C@H](N)c1cn([C@@H](Cc2ccc(O)cc2)C(=O)N2CCNCC2)nn1 | x | 0.63 | x | x | x
Cc1ccc(C)c(CSc2nnc(CCN)o2)c1 | 90* | -0.82 | 0.3 | 0.1 | 74*
COc1ccc(C2C(C#N)=C(N)Oc3cc4c(cc32)OCO4)cc1 (stereo not given) | 87* | -4* | 0.1 | 0.1 | 87*
Cc1c(C(=O)N2CCN(c3ccc(F)cc3)CC2)sc2nc(-c3ccccc3)cn12 | 0 | x | 1.1 | 1 | -12
COC(=O)CCCC(=O)Nc1c(F)c(F)c(F)c(F)c1F | 9 | 0.61 | 0.9 | 0.9 | 7
COc1ccc(S(=O)(=O)N2Cc3ccccc3CC2C(=O)O)cc1OC (stereo not given) | -1 | 2.2 | 1.1 | 1 | -6
COc1ccc(-c2c(C3=CCCCC3)oc3ccc(-c4ccc5c(c4)OCO5)cc23)cn1 | x | -0.29 | x | x | x
CCC12CN(C(=O)c3ccc(OC)cc3)CC(CC)(CN(C(=O)c3ccc(OC)cc3)C1)C2=O | 58* | 0.75 | 0.9 | 0.4 | 9
Cc1ccccc1-n1nnnc1SCc1csc(-c2ccccc2)n1 | 97* | -4.5* | 0.1 | 0 | 93*
Cc1ccccc1OCC(O)Cn1c(NCc2ccco2)nc2c1c(=O)n(C)c(=O)n2C (stereo not given) | 87* | 0.041 | 0.1 | 0.1 | 93*
COc1ccc(CNC(=O)c2cnn3c(C(F)F)cc(C)nc23)cc1OC | 57* | 1.3 | 0.9 | 0.4 | 5
O=C(Nc1ccc(N2CCCCC2)c(Cl)c1)c1ccc(N2CCOCC2)c([N+](=O)[O-])c1 | 52* | -2.1 | 0.6 | 0.5 | 42
Cc1cccc(Nc2ccncc2S(=O)(=O)NC(=O)NC(C)C)c1 | x | -0.94 | x | x | x
COc1ccc(OC)c(-c2nc3c(C)n[nH]c(=O)c3[nH]2)c1 | 4 | -0.35 | 0.9 | 1 | 10
Cc1ccc(CNC(=O)CSCC(=O)O)cc1 | -4 | -0.82 | 1.1 | 1 | -8
CC1CN(S(=O)(=O)c2ccc(Cl)c(C(F)(F)F)c2)CC(C)O1 (stereo not given) | 22 | -0.8 | 2.3* | 0.8 | -130
CCOC(=O)C1C(=O)CC(C)(O)C(C(=O)OCC)C1c1ccccc1 (stereo not given) | x | 0.25 | x | x | x
CCCCn1c(-c2cc(Cl)ccc2OC)n[nH]c1=S | 72* | -1.3 | 0.7 | 0.3 | 29
C=CCn1c(SCC(=O)c2ccc(O)c(O)c2)nnc1-c1ccccc1OC | 75* | 2.1 | 1.4 | 0.3 | -41
Cc1cc(C)n2nc(CC(=O)NC3CCCCCC3)nc2n1 | -14 | 0.79 | 1.2 | 1.1 | -18
Cc1[nH]c2ccc(-c3nnc(SCC(=O)N4CCCc5ccccc54)o3)cc2c1C | 12 | -0.22 | 0.8 | 0.9 | 22
O=C1CCCC2=C1C(O)(C(F)(F)F)C(=O)N2Cc1ccccc1 (stereo not given) | x | 0.045 | x | x | x
CC1CC(=O)NN=C1c1ccc(N(C)C)c([N+](=O)[O-])c1 (stereo not given) | 13 | 0.17 | 0.9 | 0.9 | 14
SMILES | CYP2C19 inh | Cav3 T inh | CYP2C9 activ | CYP2C19 act | CYP2C9 inh
CCc1nnc(NC(=O)C2Cc3ccccc3CN2S(=O)(=O)c2c(C)c(C)cc(C)c2C)s1 (stereo not given) | 37 | -3.5 | 0.4 | 0.6 | 61*
O=C(c1cccs1)N1CCOCC1 | -5 | -0.59 | 1 | 1.1 | 2
COc1cccc(Nc2ncnc3ccccc23)c1 | 42 | -0.0053 | 0.5 | 0.6 | 50
O=C(CN1C(=O)NC2(CCCCCCC2)C1=O)NCc1ccc2c(c1)OCO2 | 5 | -0.74 | 0.8 | 1 | 23
O=C(CSc1nnc(CNC(=O)c2ccco2)o1)NC1CCCC1 | -19 | -0.19 | 1.2 | 1.2 | -17
CCN(CCNC(=O)C1CCCN(Cc2nc(-c3ccc(OC)cc3)oc2C)C1)c1ccccc1 (stereo not given) | 55* | -4.9* | 0.4 | 0.4 | 61*
Cc1ccc(CN(c2ccc(C(=O)N3CCCC3)cc2)S(C)(=O)=O)cc1 | 11 | 0.61 | 0.7 | 0.9 | 27
CC(C)(C)c1cc(CNC2CS(=O)(=O)C[C@@H]2O)cc(C(C)(C)C)c1O (stereo not given in full) | 6 | -0.25 | 0.9 | 0.9 | 15
O=C(CNS(=O)(=O)c1ccccc1)Nc1ccc(C(F)(F)F)cc1 | 51* | -1.3 | 0.7 | 0.5 | 30
CCOc1ccc(C2C(C(=O)OC)=C(C)N=C3SCCC(=O)N32)cc1OCC (stereo not given) | 12 | 0.69 | 0.7 | 0.9 | 26
CC1(C)Cc2cccc(OCC(=O)Nc3ccccc3N3CCOCC3)c2O1 | 91* | -2.3 | 0.4 | 0.1 | 56*
CC(C)(C)c1ccc(C(=O)NNC(=O)Cc2cccc3ccccc23)cc1 | 17 | -4.2* | 0.4 | 0.8 | 58*
Cc1ccn2c(C(=O)N/N=C\c3ccccc3[N+](=O)[O-])c(C)nc2c1 | x | 0.069 | x | x | x
C/C=C(\C)c1nnc(NC(=O)c2ccco2)s1 | 3 | 0.077 | 0.9 | 1 | 12
CCc1cccc(C)c1NC(=O)CSc1nc2ccccc2n1CC(=O)N(C)C | 54* | 0.33 | 0.9 | 0.5 | 8
Cc1ccccc1NC(=O)c1cnc2ccccn2c1=O | 20 | 0.82 | 1 | 0.8 | 5
CN(CCOc1ccc(-c2ccn(S(=O)(=O)c3ccc(Cl)cc3)n2)cc1)c1ccccn1 | 12 | -4.7* | 0.7 | 0.9 | 31
OCCNCc1cc(Br)ccc1OCc1ccc(Cl)cc1Cl | x | -1.1 | x | x | x
COc1ccccc1NC(=O)CSCC(N)=O | 7 | 0.092 | 1 | 0.9 | 2
COc1cc2oc3ccccc3c2cc1N(CC(=O)N1CCCCC1)S(=O)(=O)c1ccc(C)cc1 | 1 | -0.49 | 0.6 | 1 | 38
Cc1cccc(NC(=O)CCc2ccc(C)o2)c1 | 90* | 0.54 | 0.8 | 0.1 | 19
COc1ccccc1NC(=O)c1c(NC(=O)c2ccco2)sc2c1CCC2 | 18 | -1.5 | 0.4 | 0.8 | 64*
COC(=O)C(NNc1ccccc1)(NC(=O)c1cccc(F)c1)C(F)(F)F (stereo not given) | 83* | -0.7 | 0.2 | 0.2 | 84*
Cc1csc(SCC(=O)Nc2nc3ccccc3s2)n1 | 92* | -3.7 | 0.1 | 0.1 | 94*
O=C1CC(N(CCc2ccccc2)C(=S)Nc2cc(Cl)ccc2Cl)C(=O)N1c1c(Cl)cccc1Cl (stereo not given) | 8 | -2.6* | 0.5 | 0.9 | 54*
SMILES | CYP2C19 inh | Cav3 T inh | CYP2C9 activ | CYP2C19 act | CYP2C9 inh
COc1ccc(S(=O)(=O)N2CCN(c3nc4ccccc4nc3-n3nc(C)cc3C)CC2)cc1 | 14 | -0.74 | 0.4 | 0.9 | 59*
CCCCOC(=O)n1c(=O)oc2cc(S(=O)(=O)N3CCCCC3)ccc21 | 0 | -4.8* | 0.8 | 1 | 21
O=C(c1ccc2ccccc2c1)N1CCN(c2ccc([N+](=O)[O-])c(N3CCOCC3)c2)CC1 | 46 | -0.35 | 0.3 | 0.5 | 65*
COc1ccc(S(=O)(=O)N2CCC(C(=O)N3CCCCC3)CC2)cc1OC | 3 | -0.8 | 0.5 | 1 | 47
CC1(C)NC(=O)N(CC(O)COc2ccccc2C(=O)N2CCCCC2)C1=O (stereo not given) | 14 | 0.46 | 0.8 | 0.9 | 17
Cc1cccc(N2CCN(C(=O)c3cccn4c(=O)c5c(C)c(C)sc5nc34)CC2)c1C | 92* | -0.26 | 0 | 0.1 | 96*
Cc1noc(/C=C/N(C)C)c1S(=O)(=O)N1CCCC(C(=O)Nc2ccc3c(c2)OCO3)C1 (stereo not given) | 48 | 0.16 | 0.3 | 0.5 | 67*

Bioassay records: PubChem, several laboratories
